# Reference: the supplement of paper PMC11732987, “Enantioselective OTUD7B fragment discovery through chemoproteomics screening and high-throughput optimisation” (Communications Chemistry, 2025)
# Unmarked numbers belong to inactive results.
# Legend:
# Assay in all cases: log2 ratio of Biotin-Ahx-Ub-VS probe labelling (fragment/DMSO); higher = less target engagement (more negative = stronger competition), active = hit call of the paper (q ≤ 0.05, log2 ratio ≤ -1)
# Conditions in all cases: compound concentration: 200 uM; treatment time: 3 h
# USP42 = molecular target: T1, USP42 (UniProt Q9H9J4)
# T1 sequence (whole entry): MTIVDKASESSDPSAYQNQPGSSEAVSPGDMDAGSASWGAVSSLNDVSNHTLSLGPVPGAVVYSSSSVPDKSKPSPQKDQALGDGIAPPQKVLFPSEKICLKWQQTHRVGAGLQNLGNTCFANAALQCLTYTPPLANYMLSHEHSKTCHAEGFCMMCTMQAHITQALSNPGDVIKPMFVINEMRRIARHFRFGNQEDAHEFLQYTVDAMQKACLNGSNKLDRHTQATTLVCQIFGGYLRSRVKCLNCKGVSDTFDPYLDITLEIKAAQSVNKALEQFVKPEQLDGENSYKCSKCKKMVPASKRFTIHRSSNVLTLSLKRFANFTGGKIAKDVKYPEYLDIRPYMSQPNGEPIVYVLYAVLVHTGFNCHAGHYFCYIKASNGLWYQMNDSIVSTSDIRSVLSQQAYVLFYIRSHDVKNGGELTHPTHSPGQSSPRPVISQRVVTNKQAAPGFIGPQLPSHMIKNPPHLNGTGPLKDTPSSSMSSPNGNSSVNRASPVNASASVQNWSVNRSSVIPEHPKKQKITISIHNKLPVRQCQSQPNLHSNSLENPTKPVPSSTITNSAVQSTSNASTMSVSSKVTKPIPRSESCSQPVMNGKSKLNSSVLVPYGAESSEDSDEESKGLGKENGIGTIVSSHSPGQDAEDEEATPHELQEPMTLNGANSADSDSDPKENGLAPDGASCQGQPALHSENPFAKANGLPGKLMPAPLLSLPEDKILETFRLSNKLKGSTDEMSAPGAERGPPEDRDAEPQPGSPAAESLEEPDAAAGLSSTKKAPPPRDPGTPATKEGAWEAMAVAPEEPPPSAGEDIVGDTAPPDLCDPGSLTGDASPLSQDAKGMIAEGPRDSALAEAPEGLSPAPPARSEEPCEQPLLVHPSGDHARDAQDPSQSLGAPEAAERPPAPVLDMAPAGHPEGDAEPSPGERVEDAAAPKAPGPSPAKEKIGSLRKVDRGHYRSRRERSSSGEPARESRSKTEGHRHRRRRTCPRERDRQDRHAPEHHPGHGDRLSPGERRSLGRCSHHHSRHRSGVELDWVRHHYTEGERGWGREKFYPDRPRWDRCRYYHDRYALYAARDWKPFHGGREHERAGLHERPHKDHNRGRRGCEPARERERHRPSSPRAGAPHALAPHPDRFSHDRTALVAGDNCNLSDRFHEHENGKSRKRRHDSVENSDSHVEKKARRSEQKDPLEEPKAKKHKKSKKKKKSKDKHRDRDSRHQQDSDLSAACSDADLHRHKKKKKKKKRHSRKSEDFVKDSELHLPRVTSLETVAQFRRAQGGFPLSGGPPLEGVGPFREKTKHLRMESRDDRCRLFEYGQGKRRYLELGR
# Procedure, shortened: (§1)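 HEK293T lysate (495 µg per sample, in Tris/CHAPS/IGEPAL buffer with protease inhibitors) was exposed in triplicate for 3 h to fragment at 200 µM or to vehicle, then to Biotin-Ahx-Ub-VS at 0.5 µM final for 1 h. Labelled DUBs were enriched on NeutrAvidin, digested with LysC and trypsin, and analysed by diaPASEF LC-MS/MS. Spectronaut label-free quantities were normalised to the global median, and values are average log2 ratios of fragment over vehicle from an unpaired t-test. Only proteins with ≥2 unique peptides were used.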
# USP46 = USP46 (UniProt P62068)
# Sequence of USP46 (P62068 whole entry): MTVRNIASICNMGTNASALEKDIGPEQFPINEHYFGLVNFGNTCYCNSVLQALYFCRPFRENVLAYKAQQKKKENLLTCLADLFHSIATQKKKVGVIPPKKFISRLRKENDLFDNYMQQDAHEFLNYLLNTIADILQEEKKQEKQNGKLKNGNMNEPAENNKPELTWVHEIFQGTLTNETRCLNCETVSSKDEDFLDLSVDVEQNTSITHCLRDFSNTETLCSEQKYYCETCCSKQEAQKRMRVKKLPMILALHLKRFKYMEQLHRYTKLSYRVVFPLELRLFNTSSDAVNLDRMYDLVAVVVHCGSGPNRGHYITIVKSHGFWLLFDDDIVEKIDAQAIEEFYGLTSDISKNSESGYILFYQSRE
# Procedure, shortened: as §1
# USP47 = molecular target: T2, USP47 (UniProt Q96K76)
# T2 sequence (whole entry): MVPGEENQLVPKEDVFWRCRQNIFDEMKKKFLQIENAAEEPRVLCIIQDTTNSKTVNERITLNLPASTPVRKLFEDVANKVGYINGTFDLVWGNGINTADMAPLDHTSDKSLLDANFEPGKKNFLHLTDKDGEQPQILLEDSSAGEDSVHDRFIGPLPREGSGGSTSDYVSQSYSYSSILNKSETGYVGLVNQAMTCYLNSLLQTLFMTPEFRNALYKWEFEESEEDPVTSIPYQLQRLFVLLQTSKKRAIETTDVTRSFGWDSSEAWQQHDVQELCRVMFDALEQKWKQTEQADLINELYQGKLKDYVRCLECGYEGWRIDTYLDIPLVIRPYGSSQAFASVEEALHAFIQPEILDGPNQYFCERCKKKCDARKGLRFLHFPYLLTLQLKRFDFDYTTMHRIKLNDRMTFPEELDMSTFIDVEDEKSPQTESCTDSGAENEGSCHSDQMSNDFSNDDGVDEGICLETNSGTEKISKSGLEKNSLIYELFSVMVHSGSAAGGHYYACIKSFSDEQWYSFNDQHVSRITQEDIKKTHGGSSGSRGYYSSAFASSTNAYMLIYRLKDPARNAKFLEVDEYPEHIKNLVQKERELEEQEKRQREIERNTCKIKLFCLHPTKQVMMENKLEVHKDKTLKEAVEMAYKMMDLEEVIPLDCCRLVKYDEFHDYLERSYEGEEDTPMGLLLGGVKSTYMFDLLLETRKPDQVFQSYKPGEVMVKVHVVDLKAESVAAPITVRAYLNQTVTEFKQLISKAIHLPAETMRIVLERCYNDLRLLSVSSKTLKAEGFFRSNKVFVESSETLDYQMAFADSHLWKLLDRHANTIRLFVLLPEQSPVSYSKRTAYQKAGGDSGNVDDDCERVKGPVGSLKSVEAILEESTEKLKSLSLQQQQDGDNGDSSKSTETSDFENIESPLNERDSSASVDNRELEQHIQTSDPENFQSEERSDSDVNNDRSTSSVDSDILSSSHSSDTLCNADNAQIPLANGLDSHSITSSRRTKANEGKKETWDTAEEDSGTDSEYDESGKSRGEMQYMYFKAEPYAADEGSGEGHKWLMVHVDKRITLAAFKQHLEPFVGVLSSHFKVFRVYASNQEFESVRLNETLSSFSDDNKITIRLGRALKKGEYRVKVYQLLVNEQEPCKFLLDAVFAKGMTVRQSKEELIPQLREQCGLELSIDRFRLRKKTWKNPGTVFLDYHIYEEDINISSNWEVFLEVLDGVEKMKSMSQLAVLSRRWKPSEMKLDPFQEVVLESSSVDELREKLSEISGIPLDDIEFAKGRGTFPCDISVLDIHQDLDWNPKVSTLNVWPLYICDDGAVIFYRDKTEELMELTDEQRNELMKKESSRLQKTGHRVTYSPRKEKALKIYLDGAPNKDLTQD
# Procedure, shortened: as §1
# USP48 = molecular target: T3, USP48 (UniProt Q86UV5)
# T3 sequence (whole entry): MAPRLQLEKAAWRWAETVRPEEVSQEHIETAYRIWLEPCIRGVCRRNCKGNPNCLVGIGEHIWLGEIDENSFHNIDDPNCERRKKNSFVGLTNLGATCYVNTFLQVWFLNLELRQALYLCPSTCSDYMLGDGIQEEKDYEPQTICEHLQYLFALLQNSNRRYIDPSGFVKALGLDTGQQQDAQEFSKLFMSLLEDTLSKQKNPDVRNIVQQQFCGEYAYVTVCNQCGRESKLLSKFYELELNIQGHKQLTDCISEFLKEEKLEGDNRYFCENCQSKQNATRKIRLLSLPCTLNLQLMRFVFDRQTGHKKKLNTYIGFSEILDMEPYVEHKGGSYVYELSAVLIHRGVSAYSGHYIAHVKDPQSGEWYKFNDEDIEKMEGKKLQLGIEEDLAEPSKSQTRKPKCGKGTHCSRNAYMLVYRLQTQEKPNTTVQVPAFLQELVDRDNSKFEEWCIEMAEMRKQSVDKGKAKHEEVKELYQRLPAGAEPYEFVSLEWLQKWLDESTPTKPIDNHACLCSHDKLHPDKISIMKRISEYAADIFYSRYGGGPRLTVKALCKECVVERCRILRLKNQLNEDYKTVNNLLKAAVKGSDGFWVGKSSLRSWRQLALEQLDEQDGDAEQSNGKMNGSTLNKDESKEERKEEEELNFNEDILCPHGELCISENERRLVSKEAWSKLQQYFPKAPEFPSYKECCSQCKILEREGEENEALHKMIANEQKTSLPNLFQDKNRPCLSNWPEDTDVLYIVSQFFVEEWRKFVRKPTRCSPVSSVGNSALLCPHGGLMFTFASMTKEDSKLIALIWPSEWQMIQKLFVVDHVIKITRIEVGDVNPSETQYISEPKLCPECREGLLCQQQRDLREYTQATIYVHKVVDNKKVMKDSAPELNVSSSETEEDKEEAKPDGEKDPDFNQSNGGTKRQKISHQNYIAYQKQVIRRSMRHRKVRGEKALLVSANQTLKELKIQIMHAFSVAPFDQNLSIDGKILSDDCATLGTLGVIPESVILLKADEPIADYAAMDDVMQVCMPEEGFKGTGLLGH
# Procedure, shortened: as §1
# USP5 = molecular target: T4, USP5 (UniProt P45974)
# T4 sequence (whole entry): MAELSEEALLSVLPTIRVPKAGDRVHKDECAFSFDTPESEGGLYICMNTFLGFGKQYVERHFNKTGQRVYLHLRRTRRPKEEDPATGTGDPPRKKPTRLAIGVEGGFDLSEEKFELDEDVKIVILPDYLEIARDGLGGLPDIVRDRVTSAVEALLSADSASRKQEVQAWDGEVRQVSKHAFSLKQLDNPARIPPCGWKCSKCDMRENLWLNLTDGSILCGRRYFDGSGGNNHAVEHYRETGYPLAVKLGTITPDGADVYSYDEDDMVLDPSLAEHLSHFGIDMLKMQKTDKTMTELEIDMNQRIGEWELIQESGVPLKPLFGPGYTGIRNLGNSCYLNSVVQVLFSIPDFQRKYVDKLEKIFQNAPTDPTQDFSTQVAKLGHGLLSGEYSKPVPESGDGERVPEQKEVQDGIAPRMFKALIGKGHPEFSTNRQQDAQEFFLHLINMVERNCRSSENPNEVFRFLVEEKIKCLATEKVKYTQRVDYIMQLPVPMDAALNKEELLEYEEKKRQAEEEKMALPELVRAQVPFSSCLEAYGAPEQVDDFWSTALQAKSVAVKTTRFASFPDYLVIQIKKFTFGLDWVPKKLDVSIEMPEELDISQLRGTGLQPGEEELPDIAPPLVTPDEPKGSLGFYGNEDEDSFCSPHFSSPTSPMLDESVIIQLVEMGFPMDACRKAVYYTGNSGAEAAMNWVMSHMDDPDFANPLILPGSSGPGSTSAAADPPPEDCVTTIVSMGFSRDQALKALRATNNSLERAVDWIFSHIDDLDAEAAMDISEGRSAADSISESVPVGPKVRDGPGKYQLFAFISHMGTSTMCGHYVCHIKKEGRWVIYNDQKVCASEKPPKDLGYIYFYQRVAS
# Procedure, shortened: as §1
# USP54 = USP54 (UniProt Q70EL1)
# Procedure, shortened: as §1
# USP7 = USP7 (UniProt Q93009)
# Sequence of USP7 (Q93009 whole entry, looked up): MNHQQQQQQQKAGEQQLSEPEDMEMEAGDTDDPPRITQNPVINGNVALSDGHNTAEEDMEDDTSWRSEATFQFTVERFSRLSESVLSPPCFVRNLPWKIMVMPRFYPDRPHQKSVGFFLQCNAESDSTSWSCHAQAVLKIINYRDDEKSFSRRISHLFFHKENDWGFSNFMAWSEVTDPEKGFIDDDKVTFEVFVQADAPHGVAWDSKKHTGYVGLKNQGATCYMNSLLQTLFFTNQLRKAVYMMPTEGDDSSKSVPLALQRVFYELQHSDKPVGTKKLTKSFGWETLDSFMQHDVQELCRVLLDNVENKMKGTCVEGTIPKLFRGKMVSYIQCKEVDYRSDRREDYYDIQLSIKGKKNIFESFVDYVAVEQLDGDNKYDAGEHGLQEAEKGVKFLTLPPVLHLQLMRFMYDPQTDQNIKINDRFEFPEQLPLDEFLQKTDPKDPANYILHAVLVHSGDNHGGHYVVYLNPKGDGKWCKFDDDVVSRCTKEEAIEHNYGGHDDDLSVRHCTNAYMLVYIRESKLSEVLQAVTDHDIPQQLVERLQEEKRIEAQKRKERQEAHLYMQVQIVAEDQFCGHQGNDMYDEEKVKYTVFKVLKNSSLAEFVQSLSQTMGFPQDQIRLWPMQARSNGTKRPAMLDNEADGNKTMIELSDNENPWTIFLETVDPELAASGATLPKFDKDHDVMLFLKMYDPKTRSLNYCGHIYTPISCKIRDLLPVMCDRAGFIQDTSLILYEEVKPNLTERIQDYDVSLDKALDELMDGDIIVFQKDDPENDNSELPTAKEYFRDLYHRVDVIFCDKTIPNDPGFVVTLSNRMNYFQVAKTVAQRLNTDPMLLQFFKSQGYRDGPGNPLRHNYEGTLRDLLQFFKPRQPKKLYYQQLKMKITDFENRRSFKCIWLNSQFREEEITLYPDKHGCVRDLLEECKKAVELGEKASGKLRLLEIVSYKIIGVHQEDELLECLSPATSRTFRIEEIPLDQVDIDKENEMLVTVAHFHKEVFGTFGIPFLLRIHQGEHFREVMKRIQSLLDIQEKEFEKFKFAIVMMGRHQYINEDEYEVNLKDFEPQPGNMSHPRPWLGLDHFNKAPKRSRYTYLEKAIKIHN
# Procedure, shortened: as §1
# USP8 = molecular target: T5, USP8 (UniProt P40818)
# T5 sequence (whole entry): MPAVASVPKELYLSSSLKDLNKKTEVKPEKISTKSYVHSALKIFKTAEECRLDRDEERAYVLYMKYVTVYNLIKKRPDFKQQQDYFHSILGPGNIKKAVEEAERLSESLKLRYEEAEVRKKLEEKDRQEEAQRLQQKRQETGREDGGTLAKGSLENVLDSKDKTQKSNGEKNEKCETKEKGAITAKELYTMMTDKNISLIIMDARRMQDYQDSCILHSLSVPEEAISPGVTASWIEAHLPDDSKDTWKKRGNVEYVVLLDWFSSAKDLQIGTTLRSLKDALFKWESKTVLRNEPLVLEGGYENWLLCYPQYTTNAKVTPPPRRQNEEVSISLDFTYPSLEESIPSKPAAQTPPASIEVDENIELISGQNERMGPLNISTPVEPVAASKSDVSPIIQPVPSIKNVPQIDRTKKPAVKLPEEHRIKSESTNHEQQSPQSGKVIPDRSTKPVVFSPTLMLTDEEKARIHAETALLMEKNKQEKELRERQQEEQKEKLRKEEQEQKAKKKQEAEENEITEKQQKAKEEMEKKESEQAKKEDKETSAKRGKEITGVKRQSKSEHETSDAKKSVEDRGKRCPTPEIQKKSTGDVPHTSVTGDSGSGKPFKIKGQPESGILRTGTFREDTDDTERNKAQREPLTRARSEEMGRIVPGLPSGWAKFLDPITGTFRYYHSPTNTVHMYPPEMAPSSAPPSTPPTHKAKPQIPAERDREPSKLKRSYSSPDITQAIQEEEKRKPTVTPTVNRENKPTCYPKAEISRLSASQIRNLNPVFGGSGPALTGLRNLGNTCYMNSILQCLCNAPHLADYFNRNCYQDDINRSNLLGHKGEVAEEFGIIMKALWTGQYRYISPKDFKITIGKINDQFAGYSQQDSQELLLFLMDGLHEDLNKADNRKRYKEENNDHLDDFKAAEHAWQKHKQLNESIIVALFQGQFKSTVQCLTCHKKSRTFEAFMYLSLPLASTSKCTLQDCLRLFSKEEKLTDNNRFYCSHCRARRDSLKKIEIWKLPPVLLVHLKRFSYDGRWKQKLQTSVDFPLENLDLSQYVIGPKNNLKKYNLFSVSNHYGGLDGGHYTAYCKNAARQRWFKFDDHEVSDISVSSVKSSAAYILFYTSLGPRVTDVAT
# Procedure, shortened: as §1
# USP9X = USP9X (UniProt Q93008)
# Sequence of USP9X (Q93008 whole entry): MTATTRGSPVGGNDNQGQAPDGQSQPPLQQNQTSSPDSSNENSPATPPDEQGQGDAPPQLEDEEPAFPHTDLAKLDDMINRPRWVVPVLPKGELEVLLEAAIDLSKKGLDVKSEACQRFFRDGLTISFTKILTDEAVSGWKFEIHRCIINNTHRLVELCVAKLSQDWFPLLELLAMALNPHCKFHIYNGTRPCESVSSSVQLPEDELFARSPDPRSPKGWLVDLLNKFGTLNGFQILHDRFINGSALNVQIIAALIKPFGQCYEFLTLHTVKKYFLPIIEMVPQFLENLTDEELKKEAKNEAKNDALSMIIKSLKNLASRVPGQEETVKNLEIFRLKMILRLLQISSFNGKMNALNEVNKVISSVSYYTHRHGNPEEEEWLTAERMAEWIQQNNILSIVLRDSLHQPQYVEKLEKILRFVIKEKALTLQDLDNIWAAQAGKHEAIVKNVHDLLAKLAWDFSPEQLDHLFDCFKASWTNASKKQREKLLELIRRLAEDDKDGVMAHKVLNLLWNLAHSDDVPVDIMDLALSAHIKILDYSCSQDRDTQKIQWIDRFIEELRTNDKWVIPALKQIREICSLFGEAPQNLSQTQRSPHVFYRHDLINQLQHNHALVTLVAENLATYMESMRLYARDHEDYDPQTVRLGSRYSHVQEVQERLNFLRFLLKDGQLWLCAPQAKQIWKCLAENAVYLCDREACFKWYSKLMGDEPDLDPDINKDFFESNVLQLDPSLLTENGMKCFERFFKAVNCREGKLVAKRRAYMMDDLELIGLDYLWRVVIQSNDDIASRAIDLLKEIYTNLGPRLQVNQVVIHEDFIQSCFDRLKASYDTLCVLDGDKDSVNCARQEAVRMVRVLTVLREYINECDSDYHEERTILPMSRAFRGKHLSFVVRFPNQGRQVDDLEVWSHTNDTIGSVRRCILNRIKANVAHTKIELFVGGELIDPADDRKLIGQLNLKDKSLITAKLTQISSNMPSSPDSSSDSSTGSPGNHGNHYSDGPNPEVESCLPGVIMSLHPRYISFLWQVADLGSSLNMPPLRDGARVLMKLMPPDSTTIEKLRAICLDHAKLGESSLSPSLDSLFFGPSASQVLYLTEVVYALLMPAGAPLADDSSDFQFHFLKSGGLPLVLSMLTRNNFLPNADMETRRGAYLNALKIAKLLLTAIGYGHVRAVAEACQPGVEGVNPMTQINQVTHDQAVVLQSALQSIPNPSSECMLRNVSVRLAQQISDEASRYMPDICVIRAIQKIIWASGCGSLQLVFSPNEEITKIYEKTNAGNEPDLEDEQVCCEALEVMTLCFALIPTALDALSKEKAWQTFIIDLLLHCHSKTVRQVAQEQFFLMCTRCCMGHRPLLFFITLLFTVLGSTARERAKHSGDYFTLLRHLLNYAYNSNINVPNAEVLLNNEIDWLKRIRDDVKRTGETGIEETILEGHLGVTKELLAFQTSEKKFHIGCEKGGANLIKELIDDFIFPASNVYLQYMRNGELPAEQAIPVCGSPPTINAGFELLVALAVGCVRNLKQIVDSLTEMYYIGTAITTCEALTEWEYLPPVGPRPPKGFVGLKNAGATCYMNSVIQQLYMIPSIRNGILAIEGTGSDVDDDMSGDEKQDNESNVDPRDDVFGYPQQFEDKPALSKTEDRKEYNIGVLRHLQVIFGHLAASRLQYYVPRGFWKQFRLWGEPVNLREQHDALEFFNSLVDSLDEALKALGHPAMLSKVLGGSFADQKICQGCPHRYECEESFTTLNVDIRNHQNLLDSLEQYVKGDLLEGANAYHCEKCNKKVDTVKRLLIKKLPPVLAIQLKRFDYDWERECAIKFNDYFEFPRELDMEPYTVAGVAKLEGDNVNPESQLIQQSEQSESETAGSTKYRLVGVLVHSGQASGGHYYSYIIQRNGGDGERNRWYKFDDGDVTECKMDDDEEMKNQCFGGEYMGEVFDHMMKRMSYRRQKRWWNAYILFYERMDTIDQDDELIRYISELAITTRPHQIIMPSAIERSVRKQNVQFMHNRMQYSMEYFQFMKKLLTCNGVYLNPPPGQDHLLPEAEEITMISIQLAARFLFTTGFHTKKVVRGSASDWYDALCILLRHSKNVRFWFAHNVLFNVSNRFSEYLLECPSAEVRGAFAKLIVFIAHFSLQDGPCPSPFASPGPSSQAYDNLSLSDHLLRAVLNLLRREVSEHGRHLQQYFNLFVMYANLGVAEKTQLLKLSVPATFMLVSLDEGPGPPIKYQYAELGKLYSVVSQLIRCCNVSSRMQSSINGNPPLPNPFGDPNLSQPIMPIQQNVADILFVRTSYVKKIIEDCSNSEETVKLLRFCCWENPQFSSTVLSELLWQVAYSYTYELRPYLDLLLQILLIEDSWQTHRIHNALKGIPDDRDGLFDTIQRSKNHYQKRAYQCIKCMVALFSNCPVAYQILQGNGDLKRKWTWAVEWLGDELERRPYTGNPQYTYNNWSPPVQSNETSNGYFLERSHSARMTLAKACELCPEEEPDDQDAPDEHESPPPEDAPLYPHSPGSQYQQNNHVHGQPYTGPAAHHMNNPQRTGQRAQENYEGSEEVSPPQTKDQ
# Procedure, shortened: as §1
# UniProt O00487 = molecular target: UniProt O00487
# Sequence of UniProt O00487 (O00487 whole entry): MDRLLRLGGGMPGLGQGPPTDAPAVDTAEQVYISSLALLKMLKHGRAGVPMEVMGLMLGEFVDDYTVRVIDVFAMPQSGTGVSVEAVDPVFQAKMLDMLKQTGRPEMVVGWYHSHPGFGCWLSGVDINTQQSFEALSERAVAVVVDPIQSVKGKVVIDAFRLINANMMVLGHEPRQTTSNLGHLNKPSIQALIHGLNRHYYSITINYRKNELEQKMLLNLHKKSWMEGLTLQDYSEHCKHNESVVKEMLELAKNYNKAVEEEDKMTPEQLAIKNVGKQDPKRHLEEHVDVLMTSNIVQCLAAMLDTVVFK
# Procedure, shortened: as §1
SMILES,log2 ratio of Biotin-Ahx-Ub-VS probe labelling (USP42),log2 ratio of Biotin-Ahx-Ub-VS probe labelling (USP46),log2 ratio of Biotin-Ahx-Ub-VS probe labelling (USP47),log2 ratio of Biotin-Ahx-Ub-VS probe labelling (USP48),log2 ratio of Biotin-Ahx-Ub-VS probe labelling (USP5),log2 ratio of Biotin-Ahx-Ub-VS probe labelling (USP54),log2 ratio of Biotin-Ahx-Ub-VS probe labelling (USP7),log2 ratio of Biotin-Ahx-Ub-VS probe labelling (USP8),log2 ratio of Biotin-Ahx-Ub-VS probe labelling (USP9X),log2 ratio of Biotin-Ahx-Ub-VS probe labelling (UniProt O00487)
Cc1ccccc1C1(CNC(=O)CCl)CCOCC1,-0.0942,0.0453,-0.619,-0.295,0.17,0.35,-0.102,-0.0708,-0.0641,-0.115
O=C(CCl)Nc1cc(Cl)ccc1-n1cncn1,0.477,-0.691,-0.4,-0.638,-0.61,0.943,-1.33 (active),-0.73,-1.04 (active),-0.13
